Results: PubChem BioAssay AID1851 (National Center for Advancing Translational Sciences (NCATS), 2009)
In all, about 16,000 compounds went through this assay and about 4,000 (25%) were called active. Inconclusive results (about 26%) are left out. Calls come from the whole dose curve; as a rule, active = well fitted curve in the direction sought with a large enough effect; inconclusive = small, poorly fitted or top-dose-only effect, or effect the other way; inactive = no such curve, though single readings can be large or run the other way. Only a sample is shown.

Each compound was assayed against Cytochrome P450 2C9 (Homo sapiens) (UniProt P11712) (assay: Cytochrome panel assay with activity outcomes). Conditions: recombinant CYP, pro-luciferin dealkylation, luminescence, p450-cyp2c9; series mostly up to 57.1 µM; activity, negative = inhibition: at the top concentration.
% is set by controls: 0 for no effect and ±100 for the full control effect.

Cytochrome P450 2C9 (Homo sapiens), sequence (P11712 whole entry, looked up): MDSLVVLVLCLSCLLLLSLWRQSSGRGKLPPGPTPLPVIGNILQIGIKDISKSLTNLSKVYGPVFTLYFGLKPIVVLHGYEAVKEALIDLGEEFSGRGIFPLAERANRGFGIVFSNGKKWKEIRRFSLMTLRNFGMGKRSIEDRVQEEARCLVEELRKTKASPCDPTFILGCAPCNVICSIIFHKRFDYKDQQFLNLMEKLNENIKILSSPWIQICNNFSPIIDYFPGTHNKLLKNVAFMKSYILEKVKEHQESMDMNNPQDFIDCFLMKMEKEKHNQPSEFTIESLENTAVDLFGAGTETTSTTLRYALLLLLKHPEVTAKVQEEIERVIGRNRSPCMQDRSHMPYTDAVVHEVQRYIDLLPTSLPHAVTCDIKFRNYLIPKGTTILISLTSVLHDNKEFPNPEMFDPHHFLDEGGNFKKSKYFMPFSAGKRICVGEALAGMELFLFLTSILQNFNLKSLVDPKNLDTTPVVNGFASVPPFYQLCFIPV

activity, negative = inhibition, inactive:
NC[C@H]1O[C@H](n2cnc3c(N)ncnc32)C[C@@H]1O 11.4% [at 11.4 µM]
C/C(=N\NC(=O)CC1N=C(Cc2ccccc2)NNC1=O)c1ccc(Cl)cc1Cl (stereo not given) -30%
Cc1ccc(-c2nc3ncccn3c2NC(=O)C2CC2)cc1 6.9%
N#Cc1cccc(NC(=O)N2CCC3(CC2)CCN(C(=O)c2csnn2)CC3)c1 8.22%
c1cncc(CNc2cc(-c3ccoc3)ncn2)c1 2% [at 2.29 µM]
CN(C)C(=O)c1ccc(-c2cncnc2Nc2ccccc2)cc1 -3.51% [at 2.29 µM]
CCN1CCC[C@@H]1CNC(=O)c1cc(S(N)(=O)=O)ccc1OC -0.608%
Cc1ccc2nc(SCC(=O)NCc3cccs3)c(C#N)cc2c1 -10.6%
CNC(=S)NNC(=O)c1sccc1OCc1ccc(C)cc1 -25.3%
CN(C)c1ccc2nc3c(C(=O)O)cc(=O)c(O)c-3oc2c1 -29.4% [at 11.4 µM]
CCN1C(=O)[C@H]2[C@H]3[C@H](O)[C@H](O)C/C(=N/O[C@@H]4O[C@H](COC(C)=O)[C@@H](OC(C)=O)[C@H](OC(C)=O)[C@H]4OC(C)=O)[C@@H]3CC[C@@H]2C1=O -1.58% [at 11.4 µM]
O=C(c1ccncc1)N1CCC2(CCN(Cc3ccccc3)CC2)CC1 4.16%
O=C(O)[C@@H]1[C@@H](C(=O)Nc2ccccc2)[C@@H]2C=C[C@@H]1O2 12.3% [at 11.4 µM]
Cc1nnc(NS(=O)(=O)c2ccc(N)cc2)s1 -21.3% [at 25.6 µM]
C#CCCCO/N=C1/C[C@@H](O)[C@@H](O)[C@@H]2[C@@H]3C(=O)N(CC)C(=O)[C@H]3CC[C@@H]12 0.179% [at 11.4 µM]
N[C@@H](CCCP(=O)(O)O)C(=O)O -6.04%
NCCSCCC(=O)O -9.49% [at 11.4 µM]
O=C(c1cc(C(F)(F)F)cc(C(F)(F)F)c1)N1CCC2(CC1)CN(Cc1ccccc1)C2 10.9%
CNc1ncncc1-c1ccccc1C -4.77% [at 2.29 µM]
O=C(Nc1cccc2cccnc12)[C@@H]1[C@@H](C(=O)O)[C@H]2CC[C@@H]1O2 7.28% [at 11.4 µM]
CC(=O)NCCNc1ncnc2ccc(-c3ccccc3C)cc12 -0.544% [at 2.29 µM]
NCc1ccccc1CC(=O)N[C@@H]1C(=O)N2C(C(=O)O)=C(CSc3nnnn3CC(=O)O)CS[C@@H]12 -8% [at 25.6 µM]
CCn1c(SCc2ccc(C)cc2)nnc1-c1nn(-c2ccccc2)ccc1=O -19.9%
CCCN(CCC)CCCNC(=O)c1cc2cc3ccc(OC)cc3nc2o1 -13%
CCOC(=O)C1CCN(C(=O)c2ccccc2NC(C)=O)CC1 -13.2%
O=P(Cc1cc[n+]([O-])cc1)(c1ccccc1)c1ccccc1 -6.5%
Cc1ccc(CNC(=O)Cn2cncn2)cc1 -26.5%
CN1/C(=C\C=[N+](C)c2ccccc2)C(C)(C)c2ccccc21 1.48%
O=C(CCCc1ccccn1)c1ccccc1 -17.1% [at 11.4 µM]
O=C(O)[C@@H]1[C@@H]2C[C@@H]3[C@@H](OC(=O)[C@@H]31)[C@H]2Br -8.47% [at 11.4 µM]
COCCNc1nc(-c2ccccc2CN(C)C)nc2ccccc12 1.68% [at 2.29 µM]
CCOC(=O)c1ccc(Cl)c(NC(=O)c2ccc(-c3ccccc3)cc2)c1 0.219%
CCC/C=C(\CCC)C(NC(=O)c1ccc(-c2ccccc2)cc1)c1ccc(C(=O)OC)cc1 (stereo not given) -13.2%
COc1ccc(-n2c(=O)c(C)nc3cnc(Oc4ccccc4)nc32)cc1 -4%
Cc1ccc(S(=O)(=O)N2CCN(C(=O)CN3CCN(C)CC3)C2)cc1 -13.7%
Cc1cc(NCCO)c2ccccc2n1 -11.5%
Cc1nn(CC(=O)NCc2ccccc2)c(C)c1[N+](=O)[O-] 1.3%
COCCn1c(=O)c(-c2ccccc2)nc2cnc(Nc3cccc(OC)c3)nc21 -9.31%
CCOc1ccc(N=C2NC(=O)C(CC(=O)O)S2)cc1 (stereo not given) -15.7%
CC1(C)OC(C(N)=O)C(C(N)=O)O1 (stereo not given) -8.75%
NCC(=O)Nc1ccccc1 17% [at 11.4 µM]
COC(=O)[C@@H]1[C@@H]2C[C@H]3c4[nH]c5ccccc5c4CCN3C[C@@H]2CC[C@@H]1OS(=O)(=O)O 7.13% [at 11.4 µM]
O=C(N/N=C/c1cc([N+](=O)[O-])ccc1N1CCNCC1)c1ccc([N+](=O)[O-])cc1 -9.44%
CCN1CCCCC(=N/O)/C(=N/O)CCCC1 -7.4% [at 11.4 µM]
COc1ccc(O[C@H]2C=C[C@@H](c3ccccc3)O[C@@H]2CO/N=C\[C@@H](C)[C@H](OCc2ccccc2)C(C)C)cc1 -24.2% [at 11.4 µM]
O=C(O)[C@@H]1[C@@H](C(=O)O)[C@]23C[C@@]2(C(=O)O)[C@]2(C(=O)O)CCC3=C3CCCC312 14% [at 11.4 µM]
OC(CN1CCCCC1)CN1CCCCC1 19.5%
O=C(c1cccc(F)c1)N1CCC2(CC1)CN(c1cccc(-c3ccccc3)c1)C2 -14.6%
CCCC(=O)Nc1nnc(SCC(=O)NCc2cccs2)s1 -19.5%
N#C/C(=C\c1ccc(O)c(O)c1)C(=O)Nc1ccccc1 -18.9%
O=C(O)C1CCN(c2ncccn2)CC1 -6.56%
CCOC(=O)c1c(NC(=O)c2c(C)noc2C)sc2c1CCCCC2 -13.5%
COC(=O)N1CCC2(CC1)CCN(c1cccc(-c3ccccc3)c1)CC2 10.7%
O[C@H](COc1ccccc1)CN1CCCCC1 9.06% [at 11.4 µM]
CN(C)c1ncc2nc(-c3ccccc3)c(=O)n(CCC#N)c2n1 -14.9%
O=C1NC(=O)C(c2ccccc2[N+](=O)[O-])=C1Nc1ccc(O)c(Cl)c1 -11.5%
C=CCOc1cccc(/C=N/NC(=O)C(=O)NCc2ccco2)c1 1.64%
CCN(CC)CCNC(=O)Cn1nc(-c2ccc(C)cc2)ccc1=O -0.479%
Cc1cc2cc(C=O)c(Cl)nc2cc1C -8.44%
CO[C@@H]1/C=C\CC(=O)N[C@@H](C)C(=O)OC[C@@H](OC)[C@H](C)/C=C\CC(=O)OC[C@H]1C 9.15% [at 11.4 µM]
Cc1n[nH]c(=O)n1-c1cccc(C(F)(F)F)c1 -26.8%
Cc1cc(C=O)c(C)n1-c1ccc(NC2CCCC2)c([N+](=O)[O-])c1 -36.3%
COc1ccc(S(=O)(=O)N2CCC(N3CCCCC3)CC2)cc1 -24.7%
COc1ccc(-n2c(-c3ccccc3)nc(=S)c3c2CCCC3)cc1 -24.3%

AC50, inactive:
CS(=O)(=O)N1CCC2(CC1)CN(c1ncccn1)C2

AC50, active:
COc1cccc([C@@H]2Oc3ccc(OC)cc3/C(=N/O[C@@H](C)CN3CCCCc4nc(C)c(C)cc43)[C@@H]2O)c1 1.58 µM
CC1Cc2ccccc2N1C(=O)CN1C(=O)COc2ccccc21 (stereo not given) 11.2 µM
CCn1c2ccccc2c2cc(N=C3SC(CC(=O)Nc4ccccc4OC)C(=O)N3C)ccc21 (stereo not given) 0.891 µM
O=C(NCCc1c[nH]c2ccccc12)[C@H]1C[C@@H]1[C@H](NP(=O)(c1ccccc1)c1ccccc1)c1ccccc1 2 µM
N=C1/C(=C/c2cccs2)C(=O)N=C2SN=C(SCc3ccccc3)N12 0.316 µM
Cc1ccc2cc(C)c3nnc(SCC(=O)NCc4ccco4)n3c2c1 15.8 µM
Cc1sc(N/N=C/c2cccnc2)nc1-c1ccccc1 0.355 µM
O=[N+]([O-])C1=CC=C2C(=NC3(CCCCC3)N2O)C1=NC1CCCCC1 3.55 µM
CC(C)c1ccc(CN(C(=O)C2COc3ccccc3O2)C2CCS(=O)(=O)C2)cc1 (stereo not given) 11.2 µM
O=[N+]([O-])c1ccc(N2CCN(CCOc3nonc3-c3ccccc3)CC2)c(Cl)c1 22.4 µM
O=C(O)CC(c1cccc2ccccc12)n1cccc1 (stereo not given) 8.91 µM
Cc1ccc(NCC(=O)N/N=C/c2ccc(OC(=O)c3ccco3)cc2)cc1 8.91 µM
O=C(Nc1ccc(Br)cc1)C1CCC(=O)N1Cc1ccccc1Cl (stereo not given) 0.447 µM
COc1ccccc1NC(=O)COC(=O)c1ccc(S(=O)(=O)NCc2ccco2)cc1 0.398 µM
COc1ccc2[nH]cc(CCNc3ncncc3-c3ccccc3Cl)c2c1 0.2 µM
CCOC(=O)c1ccccc1Oc1c(F)c(F)nc(NCCO)c1F 6.31 µM
COc1cccc(/C=N\NC(=O)C2C(=O)NCC2c2ccccc2)c1O (stereo not given) 14.1 µM
Cn1c(C(=O)Nc2ccccc2)cc2sccc21 20 µM
CC(CC(=O)Nc1ccc(Cl)c([N+](=O)[O-])c1)c1ccccc1 (stereo not given) 14.1 µM
O=c1cnc2cnc(Oc3ccccc3)nc2n1Cc1ccc(F)cc1 15.8 µM
Cc1c(-c2ccc(F)cc2)nc(N)c(C#N)c1-c1cccs1 1.58 µM
Cc1ccc(-c2ccc(/C=N/NC(=S)Nc3ccccc3)o2)cc1[N+](=O)[O-] 3.98 µM
COc1cc(OC)cc(C(=O)Nn2cc(C(=O)N3CCN(C)CC3)c3ccccc3c2=O)c1 11.2 µM
COc1ccc2oc(C(=O)c3ccccc3)c(N)c2c1 11.2 µM
O=C1CCCC=C1[C@H](CCc1ccccc1)OC(=O)c1ccc(Br)cc1 3.16 µM
Cc1cccc(NC(=O)CCS(=O)(=O)c2cccc3nsnc23)c1C 15.8 µM
Cc1ccc(C(=O)NC(=S)NCC2CCCO2)cc1 (stereo not given) 7.94 µM
Cc1nn2c3c(cnc2c1-c1ccccc1)C(=O)CC(c1ccccc1)C3 (stereo not given) 10 µM
COc1ccc(OC)c2[nH]c(=O)c(CCNC(=O)c3ccc(S(=O)(=O)N(C)C)cc3)cc12 7.94 µM
Cn1cccc1C(=O)N1CCC2(CCCN(c3cccc(-c4ccccc4)c3)C2)CC1 3.98 µM
